Consider 62 compounds from PubChem BioAssay AID1376 (SRMLSC, 2008).

Screen size: about 220,000 compounds; about 530 (0.24%) were called active. The sample holds actives, similar compounds and a random draw of the others, so the mix is not that of the screen. Cut-off read from the data, not from the text of the source: active = inhibition above about 13%; inconclusive = no clear call, values can overlap the other calls; inactive = below that. Potency and affinity values are given separately.

Sequence of Bifunctional protein GlmU (Mycobacterium tuberculosis (strain ATCC 25618 / H37Rv)) (P9WMN3 whole entry, looked up): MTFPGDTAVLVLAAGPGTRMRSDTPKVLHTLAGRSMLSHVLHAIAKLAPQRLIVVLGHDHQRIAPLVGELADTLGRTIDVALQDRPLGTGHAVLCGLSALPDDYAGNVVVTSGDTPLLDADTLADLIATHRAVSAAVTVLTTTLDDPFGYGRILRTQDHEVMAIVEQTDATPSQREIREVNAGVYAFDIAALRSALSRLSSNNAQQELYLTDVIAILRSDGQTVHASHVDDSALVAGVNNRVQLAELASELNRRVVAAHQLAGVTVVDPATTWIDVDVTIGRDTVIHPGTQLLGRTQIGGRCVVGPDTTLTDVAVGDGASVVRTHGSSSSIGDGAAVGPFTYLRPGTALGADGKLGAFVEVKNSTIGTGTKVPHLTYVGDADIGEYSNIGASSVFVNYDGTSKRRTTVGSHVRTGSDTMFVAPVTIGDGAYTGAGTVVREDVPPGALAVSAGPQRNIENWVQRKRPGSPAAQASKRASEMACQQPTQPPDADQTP

This experiment has as its target Bifunctional protein GlmU (Mycobacterium tuberculosis (strain ATCC 25618 / H37Rv)) (UniProt P9WMN3). Kind of experiment: inhibition of mycobacterial GlmU enzyme – biochemical, glucosamine-1-phosphate acetyltransferase (AID 1376).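 Note: 0% = complete reaction with vehicle and 100% = reaction without substrate.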 The note with it: M. tuberculosis GlmU acetyltransferase enzyme assay; hits give high values;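 tested at 30 µM in the primary screen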.
Turning to `Cc1cc(C)n2nc(SCCOc3ccccc3)nc2n1`, the inhibition is -0.25% (inactive). As to `CCOC(=O)c1[nH]c2ccc(OC)cc2c1NC(=O)c1ccc2c(c1)OCO2`, the inhibition was -4.48% (inactive).

On to `CC(C)C1Oc2cc3oc(=O)ccc3cc2C1=O` (configuration not stated), for which the inhibition is 0.4% (inactive). Next, `CC(C)CNC(C)C(=O)Nc1ccc(S(N)(=O)=O)cc1` (configuration not stated): -3.38% (inactive); `COc1ccc(N)c2c1C(=O)c1ccccc1C2=O`: 11.8% (inactive).

Turning to `CCOC(=O)C1(C)C=C(Nc2ccc(C)cc2)C(=O)N1c1ccc(C)cc1` (configuration not stated), the inhibition was -2.18% (inactive). Next, `COc1ccccc1NC1=C(Cl)C(=O)N(c2ccccc2)C1=O`: 1.83% (inactive); `CC(C)(C)P(=O)(N1CCOCC1)N1CCOCC1`: -0.04% (inactive). In the case of `CCC1NC(=S)N(C2CCCCC2)C1=O` (configuration not stated), the inhibition was -5.8% (inactive). For the compound `CCOc1cc2c(C#N)c(N3CCCC3)nc(N)c2c(N)n1`, the inhibition is 4.64% (inactive).

Take `COc1cccc(NC2=NC3(CCCCC3)N=C(N)N2)c1`: the inhibition is 0.3% (inactive).

In the case of `O=S(=O)(O)c1cccc(N=Nc2c(O)ccc3ccccc23)c1`, the inhibition was 3.89% (inactive). The same measure for `NCCN1CCN(CCN)CC1`: -1.39% (inactive); for `Cc1ccccc1NS(=O)(=O)c1ccc2c(c1)NC(=O)CO2`: 13.3% (active); for `CC(C)Oc1ccc(C2CNC(=O)C2)cc1` (configuration not stated): 5.76% (inactive). Next, `CCN=C1S/C(=C\c2cc(OCC)c(O)cc2Br)C(=O)N1CC`: -1.66% (inactive); `Cn1c(=O)c2c(ncn2CC(O)CNc2cccc(Cl)c2)n(C)c1=O` (configuration not stated): -0.25% (inactive); `CCN(CC)S(=O)(=O)c1ccc(N2CCOCC2)c(NC(=O)CC(C)(C)C)c1`: 11.6% (inactive). The same measure for `COc1ccc(-c2c(-c3ccc(OCC(=O)NN)cc3O)n[nH]c2C(F)(F)F)cc1`: 13.2% (active); for `Cc1cc(C)n(-c2nc(C)nc(NCc3ccccc3)n2)n1`: -4.13% (inactive).

As to `Cc1ccc(C(=O)NC(=S)NNC(=O)CC#N)cc1`, the inhibition was -2.12% (inactive). The same measure for `Cc1ccccc1CSc1nnc(-c2ccco2)n1Cc1ccco1`: 1.77% (inactive); for `CCN(CC)c1ccc(C=C2C(=O)OC3(CCCCC3)OC2=O)cc1`: -3.43% (inactive).

As to `Cc1cc(Cl)ccc1OCC(=O)OCC(=O)Nc1ccc(F)c([N+](=O)[O-])c1`, the inhibition was 4.62% (inactive). Regarding `Cc1cc(=O)n2[nH]c(=O)c(N=Nc3ccccc3)c2[nH]1`, the inhibition was 4.01% (inactive).

For `COC(=O)C1=C2c3[nH]c4ccccc4c3CCN2C(=O)CC1`, the inhibition was -2.64% (inactive). Take `Cc1sc2ncnc(OCC(=O)N3CCN(S(=O)(=O)c4ccccc4)CC3)c2c1C`: the inhibition is -1.45% (inactive). Next, `O=C(O)c1ccccc1SCc1cn2cc(Br)ccc2n1`: 0.7% (inactive); `O=C(O)c1ccc2c(c1)C(=O)/C(=C/c1ccccc1)C2=O`: 18.9% (inactive). With `COC(=O)/C(C(C)=O)=C(/C=C/C=C/N(C)C)N(C)C`, the inhibition is 6.24% (inactive). The same measure for `O=C(O)C1CCCCC1C(=O)Nc1ccc(F)cc1F` (configuration not stated): 5.94% (inactive); for `COC(=O)/C=C/c1ccc(-n2cncn2)cc1`: 0.5% (inactive).

As for `Cc1[nH]c(=O)[nH]c(=O)c1/C=N/NC(=O)[C@H](C)NC(=O)OC(C)(C)C`, the inhibition was 12.9% (active).

For the compound `CCOC(=O)C1=C(C)N(C)C(=O)NC1c1c(C)nn(-c2ccccc2)c1C` (configuration not stated), the inhibition is -0.97% (inactive).

As to `O=C(/C=C/c1ccco1)Nc1cccnc1Cl`, the inhibition is 0.97% (inactive). Consider `CCS(=O)(=O)c1c([N+](=O)[O-])ncn1C`, for which the inhibition is 5.34% (inactive).

With `CCOc1nc2c(c(=O)n(C)c(=O)n2C)n1Cc1ccccc1Cl`, the inhibition was 1.39% (inactive). As to `C/C(=N\NC(=O)c1ccccc1)c1ccccc1Br`, the inhibition is 3.08% (inactive). For `C/C=C(/C)C(=O)Nc1cccc(C2=NOC3(C2)C[C@@H](C(N)=O)N(C(=O)CC(c2ccccc2)c2ccccc2)C3)c1` (some centres not stated), the inhibition was 2.91% (inactive). Next, `CCCCNC(=O)Oc1cc(CCl)on1`: -3.53% (inactive); `CNC(=O)COC(=O)c1cc2c(s1)CCCC2`: -3.54% (inactive); `CCOC(=O)C1=C(C)N(c2ccccc2)C(=O)C1`: 3.44% (inactive).

Take `CC(=O)N=c1sc2ccccc2n1C`: the inhibition is -1.3% (inactive). For the compound `O=c1/c(=C\c2ccc(O)cc2)sc2nc(-c3ccccc3)c(-c3ccccc3)n12`, the inhibition was -5.24% (inactive). For `COc1cc(NC(=O)c2cccc(COCC(F)(F)C(F)F)c2)cc(OC)c1OC`, the inhibition is -1.01% (inactive).

Consider `COc1cc(/C=C2\CC/C(=C\c3cc(OC)c(O)c(OC)c3)C2=O)cc(OC)c1O`, for which the inhibition was 14.3% (active). For `CCCCC(=O)c1c(O)c2ccccc2oc1=O`, the inhibition was 0.58% (inactive).

Regarding `O=C(O)C(c1ccccc1)c1ccccc1`, the inhibition is 4.26% (inactive). As to `CC(=O)c1ccc2c(c1)C1C(Cl)C(Sc3ccccc3[N+](=O)[O-])CC1C(c1ccccc1)N2` (configuration not stated), the inhibition is 8.36% (inactive). In the case of `O=C(CNCC1CCCO1)N1CCCc2ccccc21` (configuration not stated), the inhibition was 1.14% (inactive). The same measure for `O=[N+]([O-])c1ccc2nccn2c1`: 2.74% (inactive); for `CCN(C(=O)CN1CCN(S(=O)(=O)c2ccccc2C(F)(F)F)CC1)c1c(N)n(Cc2ccccc2)c(=O)[nH]c1=O`: -6.69% (inactive); for `OCCN1CCN(CC(O)C(F)(F)F)CC1` (configuration not stated): 0.82% (inactive). The same measure for `COC(=O)c1c(NC(=O)c2nc3ccccc3s2)sc2c1CCN(C(C)=O)C2`: -1.93% (inactive). Next, `Nc1c(C(=O)Nc2nc3ccccc3s2)sc2nc(-c3cccs3)ccc12`: -1.14% (inactive); `CCOC(=O)c1oc2nc(CC(C)C)c3c(c2c1N)CCCC3`: 2.38% (inactive); `O=C(Nc1ccon1)c1ccccc1F`: -0.14% (inactive). On to `CSc1ccc(CNc2nnnn2C)cc1`, for which the inhibition was -1.37% (inactive). On to `O=C1CCCC(O)=C1N=Nc1ccc(C(=O)O)cc1`, for which the inhibition was 13.3% (active). The same measure for `O=C(/C=C\c1ccco1)Oc1cccc2cccnc12`: 0.86% (inactive). For the compound `O=c1[nH]nc(SCc2nnc(-c3cccc(Cl)c3)o2)n1C1CCCCC1`, the inhibition is 1.07% (inactive). Next, `CCn1c(C)nc2cc(C(=O)N/N=C/c3ccc(O)c(O)c3O)ccc21`: 12.9% (active).

As a reminder, the inhibition is the change of the read-out against control, counted positive when it falls.
